For ten compounds, growth results are on record in PubChem BioAssay (NCI).

Structures are written as SMILES. About 83,000 compounds went through this panel and 20% of them were active in at least one assay; those are over-represented in the sample as a whole.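 In brief: 96-well plates, 48 h treatment, single concentration, percent growth endpoint.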 A number with no mark means an inactive call. Active and inactive are the calls of the source. Rule for the calls: active = growth percent below 10; inactive = the rest.

What all share (assay): NCI-60 one-dose screen, 48 h (100 = growth as untreated, 0 = no growth, -100 = all killed)
Holding throughout (settings): 10 µM unless noted

The test system of test [1] is SNB-75 CNS.
Test [2] has as its system SNB-19 CNS.
For test [3], the system named is U251 CNS.
In test [4] the test system is SK-MEL-5 melanoma.
The subject of test [5] is UACC-62 melanoma.
Test [6] deals with LOX IMVI melanoma.
Test [7] deals with SK-MEL-28 melanoma.
The subject of test [8] is EKVX NSCLC.
Test [9] deals with SN12C renal.
In test [10] the test system is UO-31 renal.
Test [11] has as its system TK-10 renal.
Test [12] deals with ACHN renal.
In test [13] the test system is CAKI-1 renal.
The subject of test [14] is A498 renal.
Test [15] relates to MOLT-4 leukemia.
The test system of test [16] is SR leukemia.
For test [17], the system named is SK-MEL-2 melanoma.
Test [18] concerns CCRF-CEM leukemia.
Test [19] concerns PC-3 prostate.

On to `COc1ccc(-c2cc(Cc3cccs3)c(=O)n(Cn3ccc4ccccc43)n2)cc1`, for which the growth in [1] is 92.6%; in test [2] it was 102%; in [3], 104%; in test [4], 104%; in [5], 87.7%; in [6], 96.5%. Further, the growth is 114% in test [7]; 101% in test [8]; 97.7% in test [9]; 83% in test [10]; 98.1% in [11]; 102% in test [12]. Moreover, the growth in test [13] is 95.7%; in test [14], 98.9%; in test [15] it was 97.5%; in test [16] it was 87%.
In the case of `Nc1ccc(S(=O)(=O)Nc2ncccn2)cc1`, the growth in test [1] was 102%; in [2], 105%; in test [3], 106%; in [4] it was 108%; in [6], 102%; in test [7], 118%. Besides, the growth in test [17] is 106%; in test [8], 103%; in test [9], 103%; in [10], 94.5%; in test [11] it was 114%; in test [12], 98.6%. The growth in [13] was 103%; in test [14] it was 113%; in test [18] it was 101%; in test [15], 106%; in test [16], 103%.
As for `O=[P@@]1(c2ccccc2)O[C@H](COCc2ccccc2)[C@@H](OCc2ccccc2)[C@H](OCc2ccccc2)[C@H]1NCc1ccccc1`, the growth was 27.9% in [1]; 33.9% in [2]; 10.5% in test [19]; 38% in test [4]; 24% in [5]; 5.71% (active) in [6]. Moreover, the growth in test [7] is 49.2%; in test [17] it was 29.5%; in test [8], 17.6%; in [9], -39.4% (active); in [10], -7.83% (active); in test [11], 13.5%. The growth in [12] is 10%; in [18], 15.9%; in [15], 0.343% (active); in test [16], -2.72% (active).
As to `c1csc([C@@H]2C[C@@H]3Cc4ccc5ccccc5c4N2O3)c1`, the growth in [1] is 87.1%; in test [2], 97.5%; in [3], 96.8%; in test [4], 101%; in test [5] it was 79.7%; in test [6] it was 98.9%. In addition, the growth in [7] was 103%; in [8] it was 78.8%; in [9], 94.3%; in test [10], 70.2%; in test [11] it was 88.7%; in [12], 107%. The growth in test [13] is 82.2%; in test [14], 79.8%; in [15] it was 78.3%; in test [16] it was 95.1%.
`O=C1NCC(Nc2ccc(Br)cc2Cl)C(=O)N1` (stereo unspecified): the growth in test [1] was 91%; in test [2], 102%; in test [4], 104%; in test [5], 101%; in test [6], 105%; in [7] it was 110%. The growth in test [8] is 90.7%; in test [9] it was 102%; in test [10] it was 67.7%; in test [11] it was 110%; in [12], 96.2%; in test [13] it was 91.8%. The growth in test [14] is 117%; in test [18] it was 116%; in test [15], 109%; in test [16] it was 101%.
As to `CC1=CSC2=NCCN12`, the growth is 98.4% in [1]; 101% in [2]; 109% in test [3]; 106% in [4]; 100% in [5]; 94.4% in test [6]. Moreover, the growth in [7] is 118%; in test [8] it was 103%; in test [9], 99.5%; in test [10] it was 77.6%; in [11], 97.7%; in [12], 110%. Further, the growth in test [13] was 93.5%; in test [14] it was 118%; in test [18] it was 93.6%; in [15], 102%; in [16], 93.1%.
In the case of `COc1ccc(Nc2nccc(N3CCN(c4c5ccc(Cl)cc5nc5ccc(OC)cc45)CC3)n2)cc1`, the growth in test [1] was 67.5%; in test [2], 92.2%; in test [19], 57.9%; in [5] it was 76.4%; in test [7], 105%; in test [9], 68.5%. Moreover, the growth in [10] is 47.5%; in [11], 59.2%; in [12] it was 57.8%; in [13], 71.5%; in [14] it was 62.9%; in test [18], 4.07% (active). The growth was -2.31% (active) in test [15] and 21.1% in test [16].
Take `O=C(CCc1nnc(SCc2ccccc2)s1)c1nc2ccccc2[nH]1`: the growth in test [1] is 90.5%; in test [2], 93.2%; in [3], 89.6%; in test [4], 99.4%; in [5] it was 84.8%; in [6], 80.8%. In addition, the growth in [7] is 108%; in test [8] it was 93.8%; in test [9], 92.7%; in test [10], 74.3%; in test [11] it was 95.8%; in [12], 94.4%. Also, the growth in [13] was 90.7%; in test [14], 72.7%; in [15], 70.1%.
As to `N=C(N)/N=C(\CCc1nc2ccccc2[nH]1)c1nc2ccccc2[nH]1`, the growth in [1] was 82.5%; in test [2], 93.6%; in [3], 103%; in test [4], 98%; in [5], 82.2%; in test [6], 85.4%. The growth in test [7] is 100%; in test [8] it was 92.7%; in test [9], 85.6%; in test [10] it was 67.6%; in [11], 105%; in test [12] it was 92.3%. The growth was 93.6% in test [13]; 111% in test [14]; 99.5% in test [18]; 107% in test [15]; 83.9% in test [16].
Regarding `Clc1ccc([C@@H]2C[C@@H]3Cc4cc(Br)c5ccccc5c4N2O3)c(Cl)c1`, the growth in test [1] was 56.2%; in [2], 83.8%; in test [3] it was 60.6%; in test [4], 93.8%; in test [5] it was 62.8%; in test [6], 72.1%. The growth is 69.9% in test [7]; 108% in [8]; 96.8% in [9]; 64% in test [10]; 90.2% in test [11]; 81.6% in test [12]. The growth in test [13] was 73.6%; in [14], 87%; in test [18], 66.5%; in test [15] it was 78%; in [16] it was 20.8%.
